Results taken from PubChem BioAssay AID1159580 (chemical genetic matrix, 2015).
Where “and” joins values, the source holds several entries; their conditions need not be identical. Equal values may be shown once. The campaign covered roughly 5,500 compounds. About 2,000 (36%) were called active. Roughly 18% stayed inconclusive and do not appear here. No stated cut-off is given here; in the data, active means normalized growth mostly below about 0.91 (no sharp cut-off); inconclusive means no clear call, values can overlap the other calls; inactive means mostly above about 0.92. The list shows a part of the results.

Assay: chemical genetic growth profiling, strain panel (AID 1159580);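 further: tested at 20 µM; growth read once vehicle control cultures reached saturation at 30 °C; 1 = growth at the plate median or of vehicle wells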
Conditions: S. cerevisiae deletion strains, growth OD

Measured: normalized growth

COc1cc(-c2coc3cc(OC)c(OC)c(OC)c3c2=O)cc(OC)c1OC
inactive: locus YAL013W, strain DEP1, stronger effect = lower value 0.994 | locus YAL021C, strain ccr4, stronger effect = lower value 1 | locus YAL026C, strain drs2, stronger effect = lower value 1.01 | locus YAL030W, strain snc1, stronger effect = lower value 1.01 | locus YBL061C, strain skt5, stronger effect = lower value 0.996 | locus YBR009C, strain hhf1, stronger effect = lower value 0.993 | locus YBR021W, strain FUR4, stronger effect = lower value 1.02 | locus YBR023C, strain chs3, stronger effect = lower value 0.991 | locus YBR171W, strain sec66, stronger effect = lower value 0.99 | locus YBR229C, strain ROT2, stronger effect = lower value 1 | locus YBR231C, strain swc5, stronger effect = lower value 0.969 | locus YBR279W, strain paf1, stronger effect = lower value 1.01 | locus YCL011C, strain gbp2, stronger effect = lower value 1 | locus YCL016C, strain dcc1, stronger effect = lower value 0.987 | locus YCL029C, strain bik1, stronger effect = lower value 0.973 | locus YCL061C, strain MRC1, stronger effect = lower value 1.01 | locus YCL069W, strain vba3, stronger effect = lower value 1.01 | locus YCR088W, strain abp1, stronger effect = lower value 1.01 | locus YDL005C, strain med2, stronger effect = lower value 0.996 | locus YDL035C, strain GPR1, stronger effect = lower value 1.03 | locus YDL040C, strain nat1, stronger effect = lower value 0.995 | locus YDL074C, strain BRE1, stronger effect = lower value 1.02 | locus YDL101C, strain DUN1, stronger effect = lower value 0.981 | locus YDL185W, strain tfp1, stronger effect = lower value 0.968 | locus YDL192W, strain arf1, stronger effect = lower value 1.03 | locus YDR001C, strain nth1, stronger effect = lower value 0.999 | locus YDR069C, strain doa4, stronger effect = lower value 1.01 | locus YDR101C, strain arx1, stronger effect = lower value 1.06 | locus YDR137W, strain rgp1, stronger effect = lower value 1.01 | locus YDR159W, strain sac3, stronger effect = lower value 0.947 | locus YDR162C, strain NBP2, stronger effect = lower value 1.03 | locus YDR195W, strain ref2 0.963 | locus YDR297W, strain sur2, stronger effect = lower value 1.01 | locus YDR318W, strain mcm21, stronger effect = lower value 0.993 | locus YDR334W, strain swr1, stronger effect = lower value 0.994 | locus YDR335W, strain msn5, stronger effect = lower value 1 | locus YDR388W, stronger effect = lower value 0.985 | locus YDR392W, strain spt3, stronger effect = lower value 0.888 | locus YDR502C, strain sam2, stronger effect = lower value 0.985 | locus YEL003W, strain gim4, stronger effect = lower value 0.992 | locus YEL037C, strain rad23, stronger effect = lower value 1 | locus YEL061C, strain CIN8 (second series), stronger effect = lower value 1 | locus YEL061C, strain CIN8, stronger effect = lower value 0.994 | locus YER015W, strain faa2, stronger effect = lower value 1 | locus YER016W, strain bim1, stronger effect = lower value 0.999 | locus YER110C, stronger effect = lower value 0.968 | locus YER111C, strain swi4, stronger effect = lower value 0.989 | locus YER155C, strain BEM2 (second series), stronger effect = lower value 0.968 | locus YER155C, strain BEM2, stronger effect = lower value 0.984 | locus YER167W, strain BCK2, stronger effect = lower value 1 | locus YFR010W, strain ubp6, stronger effect = lower value 0.996 | locus YGL078C, strain dbp3, stronger effect = lower value 0.975 | locus YGL086W, strain mad1, stronger effect = lower value 1.01 | locus YGL167C, strain pmr1, stronger effect = lower value 1 | locus YGL173C, strain kem1, stronger effect = lower value 1 | locus YGL227W, strain vid30, stronger effect = lower value 0.99 | locus YGL240W, strain doc1, stronger effect = lower value 0.987 | locus YGL248W, strain PDE1, stronger effect = lower value 0.965 | locus YGL253W, strain hxk2, stronger effect = lower value 0.996 | locus YGR135W, strain pre9, stronger effect = lower value 0.952 | locus YGR252W, strain gcn5, stronger effect = lower value 1.01 | locus YHR013C, strain ard1, stronger effect = lower value 0.996 | locus YHR027C, strain rpn1, stronger effect = lower value 0.997 | locus YHR030C, strain SLT2, stronger effect = lower value 0.997 and 1.06 | locus YHR079C, strain IRE1 (second series), stronger effect = lower value 0.992 | locus YHR079C, strain IRE1, stronger effect = lower value 1.02 | locus YHR094C, strain hxt1, stronger effect = lower value 1 | locus YHR129C, strain ARP1, stronger effect = lower value 0.996 | locus YHR142W, strain chs7, stronger effect = lower value 0.994 | locus YHR200W, strain rpn10, stronger effect = lower value 1.01 | locus YIL066C, strain RNR3, stronger effect = lower value 1 | locus YIL073C, strain SPO22, stronger effect = lower value 0.921 | locus YIL125W, strain kgd1, stronger effect = lower value 1.01 | locus YIR030C, strain dcg1, stronger effect = lower value 0.989 | locus YJL092W, strain hpr5, stronger effect = lower value 1.01 | locus YJL095W, strain BCK1 (second series), stronger effect = lower value 1 | locus YJL095W, strain BCK1, stronger effect = lower value 0.986 and 1.07 | locus YJL115W, strain asf1, stronger effect = lower value 1 | locus YJL129C, strain trk1, stronger effect = lower value 0.988 | locus YJL134W, strain LCB3, stronger effect = lower value 1 | locus YJL154C, strain vps35, stronger effect = lower value 0.99 | locus YJL164C, strain tpk1, stronger effect = lower value 1 | locus YJL166W, strain qcr8, stronger effect = lower value 0.999 | locus YJL168C, strain set2, stronger effect = lower value 0.993 | locus YJL187C, strain SWE1 (second series), stronger effect = lower value 0.968 | locus YJR043C, strain POL32, stronger effect = lower value 1.04
